Screening results: PubChem, SRMLSC
Spn DPM-DC inh – S. pneumoniae DPM-DC inhibitors, primary screen, biochemical, PK/LDH-coupled NADH fluorescence; calls only at 10 µM; AID 556, 2006; 65,000 compounds, 0.49% hits; purified DPM-DC;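 active means the 320 compounds with the highest percent inhibition in the single-dose primary screen, excluding strongly autofluorescent ones, cut at about 32% in these data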;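 further: kinetic rate of NADH fluorescence loss reporting ADP formed by the decarboxylase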
Fluor 339 460 – intrinsic fluorescence of library compounds, ex339/em460 – biochemical, MLSMR library, data from DPM-DC assay, artefact control, profiling panel; compound autofluorescence, ex339/em460 nm, NADH buffer; active compounds read high; 1 = no-compound wells, NADH background; fluorescence fold increase at 10 µM; 65,000 compounds, 5.5% hits; AID 709, 2007;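 active means at 10 µM, mean starting fluorescence two-fold or more over control wells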;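 further: signal is the first read of a kinetic run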
NADH enzymes – inhibitors of PK/LDH coupling enzymes, profiling panel, artefact control, biochemical, MLSMR library; 65,000 compounds, 0.02% hits; IC50, µM (titrated, usually from 10 µM), without a hit: at the top dose inhibition; coupled PK/LDH NADH assays, four targets;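 active means single-dose screening hits from any of four coupled enzyme assays that gave an IC50 when retested across doses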;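 further: the DPM-DC format reads NADH fluorescence rather than 340 nm absorbance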
Spn PMK inh – S. pneumoniae PMK inhibitors, primary screen, biochemical, mevalonate pathway, pilot trial included. phosphomevalonate kinase (Streptococcus pneumoniae D39). purified PMK, PK/LDH-coupled NADH absorbance 340 nm. inhibition, % at 10 µM. 65,000 compounds, 0.49% hits;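 active means top-ranked compounds by inhibition in the single 10 µM screen, taking a fixed number of the strongest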;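 further: 0% = full reaction with DMSO carrier and 100% = background rate without enzyme reaction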
Spn MK inh – S. pneumoniae MK inhibitors, primary screen, biochemical, PK/LDH-coupled NADH absorbance; 65,000 compounds, 0.48% hits; inhibition, % at 10 µM; purified MK, PK/LDH-coupled NADH absorbance 340 nm; AID 555, 2006; mevalonate kinase [Streptococcus pneumoniae D39];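 active means ranked among the strongest by inhibition in the single 10 µM screen, a fixed top-ranked set picked for dose follow-up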
Abs 340nm – compound light absorbance at 340 nm, profiling panel, artefact control, biochemical, MLSMR library, data from PS, PMK, MK assays; compound absorbance at 340 nm, fold over control; fold change at 10 µM; 65,000 tested, under 10 active; AID 708, 2007;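 active means at 10 µM dose, initial 340 nm absorbance at least 2 fold that of control wells; inactive means change under 2 fold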;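 further: initial absorbance extrapolated from kinetic A340 decline of NADH oxidation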
* marks the source's active call; other numbers are inactive results; i = inactive; · = not tested or not shown; + = active, no number. Shown are actives, neighbours in structure and some others; about 6.3% of the full set was active somewhere.

SMILES | Spn DPM-DC inh | Fluor 339 460 | NADH enzymes | Spn PMK inh | Spn MK inh | Abs 340nm
COc1cc2cc3c(N)c(C(=O)NCc4ccco4)sc3nc2cc1OC | i | 1.23 | 13.0% | 20.0 | 9.0 | 1.07
C=CCNC(=O)c1c(N)n(-c2cccc(S(N)(=O)=O)c2)c2nc3ccccc3nc12 | · | 2.12* | 4.0% | 8.0 | 0.0 | 1.05
O=C(Nc1ccc2oc(=O)ccc2c1)c1ccco1 | i | 2.84* | 12.0% | 12.0 | 0.0 | 1.05
COC(=O)c1cn(-c2ccccc2)nc1C(=O)OC | i | 1.03 | 5.0% | 19.0* | 2.0 | 0.97
Cc1sc2ncn(CC(=O)OC(C)C(=O)NC(C)(C)C)c(=O)c2c1C (configuration not stated) | i | 1.13 | 4.0% | 8.0 | 4.0 | 1.06
CCOC(=O)c1oc2ccccc2c1NC(=O)COc1ccc(F)cc1 | i | 3.89* | 16.0% | 15.0 | 8.0 | 1.05
CCC(=O)Oc1ccc2c(C)c(Cl)c(=O)oc2c1 | · | 2.18* | 1.0% | 0.0 | 1.0 | 1.06
CC(=O)c1cccc(NC(=O)c2cc(C(C)C)on2)c1 | i | 1.1 | 1.0% | 0.0 | 4.0 | 1.09
CC1CCC(NC(=O)CN2C(=O)C3CCCN3c3ncc(Cl)cc32)CC1 (configuration not stated) | i | 2.3* | 4.0% | 2.0 | 9.0 | 1.05
CSc1ncc(Cl)c(C(=O)Nc2nnc(SC)s2)n1 | + | 1 | 32.0% | 0.0 | 8.0 | 1.04
Cn1c(=O)cc(OCC(=O)N2CCC(N3CCCCC3)CC2)c2ccccc21 | i | 1.08 | 2.0% | 5.0 | 0.0 | 1.05
CCn1c(C)c(CCC(=O)O)c(=O)n2nc(-c3ccccc3OC)cc12 | · | 3.09* | 3.0% | 11.0 | 6.0 | 1.02
O=C(NC1CCCc2ccccc21)C1CCN(c2c(N3CCCC3)c(=O)c2=O)CC1 (configuration not stated) | i | 1 | 6.0% | 10.0 | 9.0 | 1.09
CC(C)(O)C#Cc1ccc(C(=O)NCc2cccs2)s1 | i | 1.11 | 5.0% | 12.0 | 2.0 | 0.99
COc1ccc(CN2C(=O)c3cccnc3C2Nc2cc(Cl)ccc2OC)cc1 (configuration not stated) | i | 1.04 | 17.0% | 14.0 | 83.0* | 1.04
N#Cc1c(NC(=O)c2ccc(Br)o2)n(-c2ccccc2)c2nc3ccccc3nc12 | · | 3.02* | 3.0% | 2.0 | 12.0 | 1
Cc1ccc2[nH]c3c(=O)n(CCCN4CCOCC4)cnc3c2c1 | i | 2.74* | 12.0% | 0.0 | 10.0 | 1.07
CCCC(=O)Nc1ccc2oc(-c3ccc(OC)c(Br)c3)nc2c1 | · | 3.67* | 9.0% | 11.0 | 7.0 | 1.03
CCCn1c(=N)c(C(=O)NCC2CCCO2)cc2c(=O)n3cccc(C)c3nc21 (configuration not stated) | · | 3.69* | 17.0% | 20.0 | 13.0 | 1.02
Cc1cc2n(n1)C(c1sccc1C)Nc1ccccc1-2 (configuration not stated) | i | 1.82 | 3.0% | 2.0 | 3.0 | 1.01
CN(C)c1nc(NS(=O)(=O)c2ccc(Cl)cc2)nc(N(C)C)n1 | i | 1.13 | 3.0% | 0.0 | 10.0 | 1.02
Cn1c(C(C#N)C2=C(Cl)C(=O)N(c3ccccc3)C2=O)nc2ccccc21 (configuration not stated) | i | 1.12 | 10.0% | 17.0 | 1.0 | 1.03
O=c1[nH]c2ccccc2nc1-c1cccs1 | · | 4.89* | 6.0% | 11.0 | 0.0 | 1.05
COc1cc(-c2nc3cnccn3c2Nc2ccccc2)ccc1O | · | 2.11* | 3.0% | 2.0 | 3.0 | 1.12
O=C(NC1CCCC1)C(c1ccco1)N(Cc1ccccc1)C(=O)c1csnn1 (configuration not stated) | i | 1.03 | 3.0% | 13.0 | 0.0 | 0.99
SMILES | Spn DPM-DC inh | Fluor 339 460 | NADH enzymes | Spn PMK inh | Spn MK inh | Abs 340nm
CC(C)C1Oc2ccccc2N(CC(=O)NCCCN2C(C)CCCC2C)C1=O (configuration not stated) | i | 1.21 | 18.0% | 8.0 | 47.0* | 1.05
O=C1CC(C2CCCO2)C(=O)N1Cc1ccccc1 (configuration not stated) | i | 1 | 2.0% | 0.0 | 11.0 | 0.97
Cc1c(OCc2nn[nH]n2)ccc2c3c(c(=O)oc12)CCCC3 | · | 3.8* | 2.0% | 4.0 | 0.0 | 1.1
c1csc(-c2nnsc2-c2nc3ccccc3[nH]2)c1 | i | 1.22 | 3.0% | 8.0 | 2.0 | 1.03
O=C(CCCn1c(=O)[nH]c2ccsc2c1=O)NCc1cccs1 | i | 1.09 | 4.0% | 0.0 | 10.0 | 1.02
COc1ccc(-c2nc3n(c(=O)c2C#N)CCCS3)cc1 | i | 2.03* | 8.0% | 0.0 | 5.0 | 1.1
COC(=O)c1cc(-c2cccc(OC)c2)on1 | i | 1.1 | 4.0% | 10.0 | 3.0 | 0.96
CC(=O)N1CCN(Cc2ccc(Br)s2)CC1 | i | 1.05 | 2.0% | 4.0 | 1.0 | 1
COC(=O)Sc1nnc(-c2ccc(Br)cc2)o1 | + | 1.51 | 19.6µM* | 16.0 | 5.0 | 1.05
CCCn1c(=NC(=O)c2ccc3c(c2)OCO3)c(C#N)cc2c(=O)n3cccc(C)c3nc21 | i | 1.4 | 7.0% | 13.0 | 7.0 | 1.03
O=C(CSc1nc(-c2cccs2)cc(C(F)(F)F)n1)NCc1ccco1 | i | 1.1 | 7.0% | 9.0 | 13.0 | 1.14
Cc1nc2ccc(NC(=O)N3CCSCC3)cc2nc1C | · | 1.93 | 3.0% | 0.0 | 5.0 | 1.08
COc1ccccc1NC(=O)Cc1noc(CN(C)Cc2cccs2)n1 | i | 1.18 | 6.0% | 11.0 | 7.0 | 0.99
COc1cc2nc(N3CCNCC3)nc(N)c2cc1OC | · | 3.96* | 5.0% | 1.0 | 9.0 | 1.09
O=C(CN(CCc1ccccc1)C(=O)CNS(=O)(=O)c1ccc(F)cc1)NCC1CCCO1 (configuration not stated) | i | 1.06 | 2.0% | 3.0 | 4.0 | 0.96
Cc1cc(C)c(C#N)c(N2CCCC2)n1 | · | 3.62* | 10.0% | 4.0 | 15.0 | 1.09
CCCCCC(=O)Nc1cc(N(C)C)nc2ccccc12 | · | 2.19* | 2.0% | 4.0 | 0.0 | 1.11
COc1ccc(OC)c(NC2c3ncccc3C(=O)N2Cc2ccco2)c1 (configuration not stated) | i | 1.06 | 14.0% | 17.0 | 26.0 | 1.06
